From PubChem BioAssay AID651725 (National Center for Advancing Translational Sciences (NCATS), 2012)
About 2,000 (0.56%) of roughly 360,000 compounds were called active. About 2% were inconclusive and are not listed. Rule as the data show it: active = activity change below about -65%; inconclusive = mostly about -30% to -63%; inactive = weaker than that. What follows is part of a selection rich in actives, with near analogues and random picks from the rest.

molecular target: Homeobox protein SIX1 (Homo sapiens) + Protein phosphatase EYA2 (Homo sapiens) (UniProt Q15475+O00167); assay: qHTS Assay for Inhibitors of the Six1/Eya2 Interaction; conditions: AlphaScreen GST-Six1/His-Eya2 binding, biochemical; hits give low values
Outline: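 GST-Six1 + His-Eya2 (5X stock: 250/500 nM); Tris pH 8.0, 300 mM NaCl, 0.05% BSA, 0.02% Tween 20; GSH donor/Ni acceptor beads; 1 h 37 °C dark; AlphaScreen readout.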
% is scaled to controls: 0 for no effect and ±100 for the full control effect.

Sequence of Homeobox protein SIX1 (Homo sapiens) + Protein phosphatase EYA2 (Homo sapiens) (O00167 whole entry, looked up): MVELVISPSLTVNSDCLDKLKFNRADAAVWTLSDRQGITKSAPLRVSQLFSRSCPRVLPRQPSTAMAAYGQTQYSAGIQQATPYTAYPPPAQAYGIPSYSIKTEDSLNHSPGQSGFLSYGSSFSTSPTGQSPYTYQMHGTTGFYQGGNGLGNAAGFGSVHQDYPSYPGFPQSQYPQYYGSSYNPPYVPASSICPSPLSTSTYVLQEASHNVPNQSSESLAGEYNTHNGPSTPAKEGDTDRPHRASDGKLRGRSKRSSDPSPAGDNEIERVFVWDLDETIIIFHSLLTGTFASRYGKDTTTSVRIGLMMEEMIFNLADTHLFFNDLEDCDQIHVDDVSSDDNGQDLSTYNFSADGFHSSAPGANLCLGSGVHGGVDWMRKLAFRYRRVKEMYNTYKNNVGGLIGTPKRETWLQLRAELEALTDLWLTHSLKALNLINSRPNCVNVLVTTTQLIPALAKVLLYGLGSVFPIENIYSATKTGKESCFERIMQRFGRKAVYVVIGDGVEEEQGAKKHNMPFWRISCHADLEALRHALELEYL
Sequence of Homeobox protein SIX1 (Homo sapiens) + Protein phosphatase EYA2 (Homo sapiens) (Q15475 whole entry, looked up): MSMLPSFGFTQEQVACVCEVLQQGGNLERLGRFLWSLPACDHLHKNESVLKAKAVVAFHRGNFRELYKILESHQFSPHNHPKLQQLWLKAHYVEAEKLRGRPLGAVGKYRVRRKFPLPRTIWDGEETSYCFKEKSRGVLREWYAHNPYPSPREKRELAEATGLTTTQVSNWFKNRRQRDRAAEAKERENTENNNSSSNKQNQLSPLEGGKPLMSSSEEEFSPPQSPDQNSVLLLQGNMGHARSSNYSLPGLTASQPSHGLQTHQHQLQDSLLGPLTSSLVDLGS

SMILES	activity change
COC(=O)C[C@@H]1C=C[C@@H](NC(=O)c2ccc3c(c2)OCO3)[C@@H](CO)O1	-3.63% (inactive)
CCOC(=O)[C@]12CCCC=C1N(CCC1=CCCCC1)C(=O)[C@H](CC(=O)N1CCN(C(=O)c3ccco3)CC1)C2	-5.37% (inactive)
CCOC(=O)c1sc(/N=C/C2=C(O)CC(C)(C)CC2=O)c(C(=O)OCC)c1C	-0.173% (inactive)
Cc1ccc(C(=O)N2CCN(C3CCCCC3)CC2)s1	-13.4% (inactive)
O=C(N[C@H]1CC[C@H](CC(=O)N2CCCCC2)O[C@@H]1CO)c1cccc(F)c1	-8.77% (inactive)
Cc1ccc(-c2cnc(C(O)c3cccc(C)c3C)[nH]2)cc1 (centres undefined)	-9.73% (inactive)
O=C(CN1C(=O)C2C3C=CC(C3)C2C1=O)Nc1nc(-c2ccccn2)cs1 (centres undefined)	-80.4% (active)
O=c1nc2s/c(=C\c3ccco3)c(=O)n2nc1Cc1ccccc1	-82.8% (active)
CCOC(=O)c1cc2cc(OC)ccc2n1C1CCN(C)CC1	1.46% (inactive)
CSCCC(NC(=O)c1ccco1)C(=O)Nc1cc(C)ccn1 (centres undefined)	-1.3% (inactive)
Cc1nc(N=C(N)N)nc2c(C)cccc12	-72.7% (active)
Cc1ccc(/C=N/NC(=O)CSc2nc3ccccc3o2)cc1	-87.1% (active)
O=C(OCN1C(=O)c2ccccc2C1=O)/C(=C\c1ccco1)NC(=O)c1ccccc1	-1.79% (inactive)
CC(C)N1C(=O)c2ccccc2NC(=O)C1C(=O)NCc1cccs1 (centres undefined)	0% (inactive)
CCOC(=O)N1CCN(C(=O)C2CCN(c3ncnc4c3sc3cccc(F)c34)CC2)CC1	-5.48% (inactive)
Cc1cc(OC(=O)c2ccc(Cl)cc2)cc(=O)n1C	-92.4% (active)
COC(=O)c1ccc(NC(=O)CSc2nc(N)c(NC(=O)c3ccc(Br)o3)c(=O)[nH]2)cc1	-66.4% (active)
C=CCC[C@H](CCCCC)OC(=O)/C=C/[C@H](O)[C@@H](O)C[C@@H](O)CC=C	9.69% (inactive)
Cc1cccc(NC(=O)c2cc(N3C(=O)CCC3=O)ccc2Cl)n1	3.08% (inactive)
COCCNC(=O)CSc1nc(N)c(NC(=O)c2ccco2)c(=O)[nH]1	2.42% (inactive)
Cc1cc([N+](=O)[O-])c(N2CCC[C@@H]2C(=O)O)c([N+](=O)[O-])c1	7.42% (inactive)
COCCNC(=O)CCCn1c(=O)c2ccccc2n(Cc2cccc([N+](=O)[O-])c2)c1=O	4.87% (inactive)
C[C@H]1CN([C@@H](C)CO)C(=O)CCCn2nncc2CO[C@@H]1CN(C)Cc1ccc(Oc2ccccc2)cc1	13.9% (inactive)
COc1ccc(C(O)C(O)(C(=O)OC(C)C)c2ccc(C)cc2)cc1 (centres undefined)	10.6% (inactive)
S=c1nc2ccccc2c2nc(-c3cccnc3)[nH]n12	-8.27% (inactive)
O=C(CSc1nc2ccccc2o1)N/N=C/c1ccccc1C(=O)O	-67.9% (active)
Cc1ccc(C(=O)Nc2c(-c3ccccc3)[nH][nH]c2=O)cc1	3.7% (inactive)

SMILES	activity change
O=C1NC[C@@H](CCCCN2CCN(CCc3ccc(O)cc3)C(=O)C2=O)N(CC2CCCCC2)C1=O	3.55% (inactive)
CCOC(=O)[C@]12CCCC=C1N(CCC1=CCCCC1)C(=O)[C@H](CC(=O)N1CCSCC1)C2	-5.61% (inactive)
CCN(CC(=O)NC1CCS(=O)(=O)C1)S(=O)(=O)c1ccccc1 (centres undefined)	9.89% (inactive)
O=C(N/N=C/c1ccccc1O)/C(=C/c1ccccc1)CCO	-80.4% (active)
Cc1ccc(NC(=O)c2nc[nH]c2C(=O)N[C@@H](CCCCNC(=O)OC(C)(C)C)C(=O)OC(C)(C)C)cc1	-3.47% (inactive)
CCN(CC)c1ccc(NC(=O)c2ccc(Cl)nc2)cc1	-10.4% (inactive)
CC1(C(=O)NCc2ccccc2)CSCC(=O)N1CCCn1ccnc1 (centres undefined)	-4.73% (inactive)
COC(=O)C1=C(C)NC(=O)/C1=C/c1ccc(CNS(=O)(=O)c2ccc(C)cc2)o1	-8.38% (inactive)
CC(=NNC(=S)N1CCCCCC1)c1ccccn1	-88.5% (active)
Cc1cc(Br)cn2c(Cc3ccccc3C(F)(F)F)c(C3CCCCC3)nc12	11.6% (inactive)
CCN(CC)CCn1c(/N=C/c2cc(Br)ccc2O)nc2ccccc21	4.55% (inactive)
COC(=O)[C@]12CCCCC=C1N(Cc1ccc(Cl)cc1Cl)C(=O)[C@H](CC(=O)NCc1cccc3ccccc13)C2	-10.1% (inactive)
O=C(COc1ccccc1)Nc1nonc1NC(=O)COc1ccccc1	-6.13% (inactive)
Cc1cccc(-n2cnc(C(=O)NNC(=S)Nc3ccccc3)c2)n1	-90.4% (active)
CCCCOCCCNC(=O)C[C@@H]1C[C@@]2(C(=O)OCC)CCCC=C2N(CCC2=CCCCC2)C1=O	-13.6% (inactive)
Oc1c(CN2CCN(c3ccc(F)cc3)CC2)cc(Cl)c2cccnc12	-81.4% (active)
CC(C)Sc1ncnc2c1cnn2-c1ccccc1	16.7% (inactive)
COc1cc(/C=N/NC(=S)Nc2cccnc2)cc(OC)c1O	0% (inactive)
Cc1cc(C)c(S(=O)(=O)N(C)CC(=O)NCC2CCCO2)c(C)c1 (centres undefined)	3.65% (inactive)
COC(=O)[C@]12CCCCC=C1N(CCC1=CCCCC1)C(=O)[C@H](CC(=O)NCC1CCCCC1)C2	-2.3% (inactive)
CC[C@]1(c2ccccc2OC)C(=O)N(C(=O)OC)N1C(=O)OC	-0.457% (inactive)
CCN(CC(=O)Nc1ccc(NC(C)=O)cc1)C(=O)C1CC(=O)N(c2ccc3c(c2)OCCO3)C1 (centres undefined)	-0.253% (inactive)
COc1ccc(Cc2nnc(SCC(=O)Nc3ccc(C)c(Cl)c3)[nH]c2=O)cc1	6.59% (inactive)
Cc1ccc(-c2nc3c(Cl)cc(C(F)(F)F)cn3c2Cc2cccc(Cl)c2)cc1	1.53% (inactive)
Cc1nn(Cc2ccccc2Cl)c(C)c1NC(=O)Cn1nc([N+](=O)[O-])c(Cl)c1C	-0.78% (inactive)
Cc1ccc(NC(=O)CSc2nnc(CNC(=O)c3ccccc3F)o2)cc1Cl	8.8% (inactive)
CC(C)CCNC(=O)C(C)N(C(=O)Cn1nnc(-c2ccc(F)cc2)n1)C1CCCC1 (centres undefined)	4.65% (inactive)
